Assay results as given in PMC9838217, “Structure of SALL4 zinc finger domain reveals link between AT-rich DNA binding and Okihiro syndrome”.
Residue numbers refer to the chain shown, from its start.

Experiments:
Assay in all cases: HT-SELEX; high values mean tight binding
Conditions in all cases: protein: recombinant; vector His6-GST; dsDNA, one strand shown
[1] = target: T1, SALL4 ZFC4 WT (HT-SELEX) (Mus musculus, UniProt Q8BX22 870-940)
T1 sequence: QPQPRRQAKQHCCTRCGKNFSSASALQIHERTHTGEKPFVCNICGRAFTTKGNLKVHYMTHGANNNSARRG
Summary of the method: (§1)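 In triplicate selections of up to 6 cycles, purified recombinant mouse SALL4 zinc finger cluster 4 (residues 870–940, 1 µg) was incubated 10 min at room temperature with library DNA (1.5 µg, then 200 ng) in 100 µl of 10 mM Tris–HCl pH 7.5, 50 mM NaCl, poly(dI-dC) and DTT, and complexes were captured on Ni2+ beads, washed and PCR-amplified. Sequencing was done on MiSeq with scanning for 6-mers. The binding signal is each canonical k-mer's read fraction, reported as fold change against the initial random library.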

[2] = target: T2, SALL4 ZFC4 R900W (HT-SELEX) (Mus musculus, UniProt Q8BX22 870-940, R900W)
T2 sequence: T1 sequence with R31W
Summary of the method: as §1

[3] = target: T3, SALL4 ZFC4 G921D (HT-SELEX) (Mus musculus, UniProt Q8BX22 870-940, G921D)
T3 sequence: T1 sequence with G52D
Summary of the method: as §1

## CCTAGC
[1]
  binding signal: 0.4 ± 0.0405 fold-change vs cycle 0
[2]
  binding signal: 0.434 ± 0.0293 fold-change vs cycle 0
[3]
  binding signal: 0.55 ± 0.055 fold-change vs cycle 0

## CTGGAC
[1]
  binding signal: 0.396 ± 0.0407 fold-change vs cycle 0
[2]
  binding signal: 0.495 ± 0.0552 fold-change vs cycle 0
[3]
  binding signal: 0.584 ± 0.0722 fold-change vs cycle 0

## CATACC
[1]
  binding signal: 0.854 ± 0.0198 fold-change vs cycle 0
[2]
  binding signal: 0.927 ± 0.0242 fold-change vs cycle 0
[3]
  binding signal: 0.944 ± 0.0221 fold-change vs cycle 0

## CCAACC
[1]
  binding signal: 0.393 ± 0.0262 fold-change vs cycle 0
[2]
  binding signal: 0.466 ± 0.0254 fold-change vs cycle 0
[3]
  binding signal: 0.565 ± 0.0588 fold-change vs cycle 0

## ATTAAG
[1]
  binding signal: 2.1 ± 0.107 fold-change vs cycle 0
[2]
  binding signal: 2.09 ± 0.139 fold-change vs cycle 0
[3]
  binding signal: 1.82 ± 0.22 fold-change vs cycle 0

## ACACTA
[1]
  binding signal: 1.26 ± 0.0187 fold-change vs cycle 0
[2]
  binding signal: 1.3934 ± 0.0013 fold-change vs cycle 0
[3]
  binding signal: 1.36 ± 0.0513 fold-change vs cycle 0

## ATCCAG
[1]
  binding signal: 0.851 ± 0.0326 fold-change vs cycle 0
[2]
  binding signal: 0.955 ± 0.027 fold-change vs cycle 0
[3]
  binding signal: 0.988 ± 0.0337 fold-change vs cycle 0

## CTGAAC
[1]
  binding signal: 0.859 ± 0.0362 fold-change vs cycle 0
[2]
  binding signal: 0.995 ± 0.0342 fold-change vs cycle 0
[3]
  binding signal: 1.01 ± 0.0412 fold-change vs cycle 0

## GTGTGA
[1]
  binding signal: 0.748 ± 0.0198 fold-change vs cycle 0
[2]
  binding signal: 0.881 ± 0.0312 fold-change vs cycle 0
[3]
  binding signal: 0.9 ± 0.0278 fold-change vs cycle 0

## ACTCCG
[1]
  binding signal: 0.4 ± 0.00858 fold-change vs cycle 0
[2]
  binding signal: 0.466 ± 0.0288 fold-change vs cycle 0
[3]
  binding signal: 0.594 ± 0.0678 fold-change vs cycle 0

## CCAAAC
[1]
  binding signal: 0.6318 ± 0.0044 fold-change vs cycle 0
[2]
  binding signal: 0.729 ± 0.0202 fold-change vs cycle 0
[3]
  binding signal: 0.813 ± 0.0511 fold-change vs cycle 0

## TAACGA
[1]
  binding signal: 1.27 ± 0.0588 fold-change vs cycle 0
[2]
  binding signal: 1.31 ± 0.0864 fold-change vs cycle 0
[3]
  binding signal: 1.26 ± 0.0862 fold-change vs cycle 0

## ATCGTA
[1]
  binding signal: 1.24 ± 0.0384 fold-change vs cycle 0
[2]
  binding signal: 1.28 ± 0.0284 fold-change vs cycle 0
[3]
  binding signal: 1.29 ± 0.0379 fold-change vs cycle 0

## ACGTAC
[1]
  binding signal: 0.714 ± 0.0363 fold-change vs cycle 0
[2]
  binding signal: 0.825 ± 0.0331 fold-change vs cycle 0
[3]
  binding signal: 0.862 ± 0.022 fold-change vs cycle 0

## CCCTTC
[1]
  binding signal: 0.486 ± 0.0255 fold-change vs cycle 0
[2]
  binding signal: 0.614 ± 0.0191 fold-change vs cycle 0
[3]
  binding signal: 0.653 ± 0.0312 fold-change vs cycle 0

## CCGTGA
[1]
  binding signal: 0.39 ± 0.0265 fold-change vs cycle 0
[2]
  binding signal: 0.468 ± 0.0123 fold-change vs cycle 0
[3]
  binding signal: 0.578 ± 0.0442 fold-change vs cycle 0

## GAAGCA
[1]
  binding signal: 0.667 ± 0.0348 fold-change vs cycle 0
[2]
  binding signal: 0.784 ± 0.0247 fold-change vs cycle 0
[3]
  binding signal: 0.88 ± 0.0121 fold-change vs cycle 0

## CTCTGA
[1]
  binding signal: 0.812 ± 0.0446 fold-change vs cycle 0
[2]
  binding signal: 0.948 ± 0.0551 fold-change vs cycle 0
[3]
  binding signal: 0.993 ± 0.0433 fold-change vs cycle 0

## CAGGAG
[1]
  binding signal: 0.48 ± 0.0178 fold-change vs cycle 0
[2]
  binding signal: 0.596 ± 0.041 fold-change vs cycle 0
[3]
  binding signal: 0.676 ± 0.0293 fold-change vs cycle 0

## GTGAGA
[1]
  binding signal: 0.859 ± 0.0299 fold-change vs cycle 0
[2]
  binding signal: 0.971 ± 0.0233 fold-change vs cycle 0
[3]
  binding signal: 0.986 ± 0.0119 fold-change vs cycle 0

## ACCATG
[1]
  binding signal: 0.8385 ± 0.0023 fold-change vs cycle 0
[2]
  binding signal: 0.925 ± 0.0262 fold-change vs cycle 0
[3]
  binding signal: 0.997 ± 0.0244 fold-change vs cycle 0

## CGATAC
[1]
  binding signal: 0.695 ± 0.052 fold-change vs cycle 0
[2]
  binding signal: 0.793 ± 0.033 fold-change vs cycle 0
[3]
  binding signal: 0.902 ± 0.0425 fold-change vs cycle 0

## GTCAAA
[1]
  binding signal: 0.9908 ± 0.00315 fold-change vs cycle 0
[2]
  binding signal: 1.12 ± 0.0182 fold-change vs cycle 0
[3]
  binding signal: 1.13 ± 0.0122 fold-change vs cycle 0

## CTTTAC
[1]
  binding signal: 1.34 ± 0.0196 fold-change vs cycle 0
[2]
  binding signal: 1.5 ± 0.0474 fold-change vs cycle 0
[3]
  binding signal: 1.36 ± 0.0809 fold-change vs cycle 0

## ACAGGT
[1]
  binding signal: 0.824 ± 0.0401 fold-change vs cycle 0
[2]
  binding signal: 0.95 ± 0.0293 fold-change vs cycle 0
[3]
  binding signal: 0.985 ± 0.0191 fold-change vs cycle 0

## ACTGGG
[1]
  binding signal: 0.468 ± 0.0365 fold-change vs cycle 0
[2]
  binding signal: 0.547 ± 0.0062 fold-change vs cycle 0
[3]
  binding signal: 0.615 ± 0.0193 fold-change vs cycle 0

## ACATCT
[1]
  binding signal: 1.34 ± 0.0364 fold-change vs cycle 0
[2]
  binding signal: 1.46 ± 0.0394 fold-change vs cycle 0
[3]
  binding signal: 1.4 ± 0.0574 fold-change vs cycle 0

## AATTAT
[1]
  binding signal: 4.89 ± 0.536 fold-change vs cycle 0
[2]
  binding signal: 2.6 ± 0.249 fold-change vs cycle 0
[3]
  binding signal: 2.25 ± 0.303 fold-change vs cycle 0

## GGACAA
[1]
  binding signal: 0.637 ± 0.0222 fold-change vs cycle 0
[2]
  binding signal: 0.742 ± 0.00957 fold-change vs cycle 0
[3]
  binding signal: 0.828 ± 0.043 fold-change vs cycle 0

## CCGTAC
[1]
  binding signal: 0.377 ± 0.0221 fold-change vs cycle 0
[2]
  binding signal: 0.458 ± 0.015 fold-change vs cycle 0
[3]
  binding signal: 0.544 ± 0.0408 fold-change vs cycle 0
